Screens from PubChem BioAssay.
tim10-1 inh – growth inhibitors of tim10-1 mutant yeast; S. cerevisiae tim10-1 ts strain growth, BacTiter-Glo, 24 h; inhibition, % at 20 µM; hit rate 2.2% among 330,000; AID 463190;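 active = inhibition of at least 40%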;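 note: mutant grown at 25 °C; 0% = DMSO wells with yeast and 100% = wells holding no yeast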
NLRP3 yeast inh – NALP3 inhibition in yeast | Yeast reconstituted NLRP3/ASC/caspase-1, beta-gal luminescence, 24 h | inhibition, % at 10 µM | hit rate 0.39% among 330,000;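 active = inhibition of 50% or more; inactive = inhibition below 50%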;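 note: plate controls were induced DMSO wells for no effect and uninduced yeast grown without galactose for full effect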
TIM10 inh – growth inhibitors of TIM10 yeast strain | S. cerevisiae TIM10 strain growth, BacTiter-Glo luminescence, 24 h | inhibition, % at 10 µM | hit rate 1.4% among 330,000 | AID 463195;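 active = inhibition of 40% or more at the single tested concentration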;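 note: wild-type TIM10 isogenic control strain grown at permissive 25 °C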
NALP1 inh – blocks the NALP1 inflammasome reconstituted in yeast; AID 2071; hit rate 0.61% among 280,000; S. cerevisiae NALP1/ASC/caspase-1 growth, X-gal OD620, 72 h; inhibition, % at 10 µM; in the data active = inhibition mostly above about 24%, no sharp cut-off; inactive = mostly below about 32%
tim23-1 inh – tim23-1 yeast growth inhibition; S. cerevisiae tim23-1 growth, BacTiter-Glo luminescence, 24 h; inhibition, % at 20 µM; hit rate 1.3% among 330,000; AID 463212;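 active = growth inhibition of the mutant yeast at or above 50%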;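 note: temperature-sensitive mutant grown at 25 °C; plate controls were DMSO-treated mutant yeast for no effect and medium wells lacking yeast for full effect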
tim10-1 confirm – confirmation of tim10-1 mutant yeast growth inhibitors; inhibition, % at 20 µM; AID 463213; hit rate 56% among 7,400; S. cerevisiae tim10-1 ts strain growth, BacTiter-Glo, 24 h; shares compounds with tim10-1 inh;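 active = inhibition of yeast growth at or above a set limit in either of two repeat tests at 20 µM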;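 note: tim10-1 mutant grown at permissive 25 °C to find synthetic lethal compounds; 0% = DMSO yeast wells and 100% = medium wells without yeast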
tim10 confirm – TIM10 yeast growth inhibition, confirmed. S. cerevisiae tim10 strain growth, BacTiter-Glo luminescence, 24 h. hit rate 63% among 4,600. AID 463215. inhibition, % at 10 µM. shares compounds with TIM10 inh;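 active = inhibition of yeast growth at or above a set limit in either of two replicates at 10 µM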;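 note: this counterscreen used the strain with wild-type TIM10; 0% = yeast with DMSO and 100% = medium wells lacking yeast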
tim23-1 confirm – tim23-1 yeast growth inhibition, confirmed. shares compounds with tim23-1 inh. S. cerevisiae tim23-1 growth, BacTiter-Glo luminescence, 24 h. inhibition, % at 20 µM. hit rate 83% among 4,400;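 active = inhibition above about 39% in either of two replicate wells at 20 µM, limit read from the data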;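 note: temperature-sensitive tim23-1 mutant grown at 25 °C; 0% = DMSO wells with yeast and 100% = medium wells without yeast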
* marks the source's active call; other numbers are inactive results; . = no result shown. Compounds with a hit are over-represented: about 4.1% of the library has one in this group of screens.

SMILES	tim10-1 inh	NLRP3 yeast inh	TIM10 inh	NALP1 inh	tim23-1 inh	tim10-1 confirm	tim10 confirm	tim23-1 confirm
Cc1ccc(Oc2nnc(-c3ccccc3)c3ccccc23)cc1	51*	25	41*	4	41	41*	50*	.
Cc1ccc2occ(C(=O)c3ccco3)c(=O)c2c1	42*	8	49*	47	71*	23	29	51*
O=C1N2c3ccccc3CCc3cccc(c32)C1(O)C(F)(F)F (stereo unspecified)	47*	-35	30	3	51*	44*	.	55*
O=C(N/N=C\c1ccc([N+](=O)[O-])o1)C1COc2ccccc2O1 (stereo unspecified)	57*	16	31	-10	57*	49*	.	42*
Cc1ccc(-c2noc(CN3CCCCC3)n2)cc1	18	23	-15	22	9	.	.	.
O=C(Nc1ncc(Cc2cccc(Cl)c2)s1)c1cccs1	43*	20	67*	4	67*	38*	-19	55*
c1ccc(-c2noc(-c3ccc4c(c3)OCO4)n2)nc1	49*	21	34	21	52*	40*	.	60*
COc1ccc(-c2oc3ccccc3c(=O)c2OC(C)=O)cc1	42*	4	55*	3	60*	34*	48*	59*
CC(C)C(NC(=O)Cc1ccccc1)C(=O)N1CCN(c2cccc(Cl)c2)CC1 (stereo unspecified)	18	9	11	.	29	.	.	.
COc1cc(/C=C/C(=O)N2CCC=CC2=O)cc(OC)c1OC	58*	6	57*	.	59*	40*	45*	54*
O=C(CCSc1ccc(Br)cc1)c1ccc(O)cc1	50*	11	17	5	62*	49*	.	74*
Cc1nn(CC(=O)c2ccccc2)c(=O)c2nn(-c3ccccc3F)c(C)c12	19	7	19	34	14	.	.	.
O=C1COc2ccc3ccccc3c21	10	7	-15	16	-7	.	.	.
CC(C)OC(=O)c1cccnc1SCC(=O)N(C)c1ccccc1	34	12	30	-2	33	.	.	.
Cc1sc(NC(=O)c2ccco2)c(CN2CCN(c3ccccn3)CC2)c1C	48*	3	27	16	59*	32*	.	55*
COc1cccc(NC(=O)Nc2ccc(C(C)(C)C)cc2)c1	57*	0	49*	-2	58*	46*	60*	75*
CCOc1c(Br)cc(/C=C2\N=C(C)OC2=O)cc1Br	61*	1	28	19	59*	33*	.	64*
CS(=O)(=O)Nc1cccc(C(=O)OCCCOc2ccc(F)cc2)c1	13	8	-10	3	19	.	.	.
CCOc1cc(CNc2ccccc2)cc(Br)c1OCC(=O)NC(C)(C)C	17	14	5	8	19	.	.	.
Cc1cc(NC(=O)COC(=O)CCNS(=O)(=O)c2ccccc2)n(-c2ccccc2)n1	13	14	4	.	-9	.	.	.
c1cc2cc(-c3c(-c4ccc5c(c4)OCO5)noc3-c3ccsc3)ccc2[nH]1	29	7	13	5	20	.	.	.
CC(C)(C)c1cc(-c2csc(Nc3ccccc3)[n+]2Cc2ccc(C(=O)O)cc2)cc(C(C)(C)C)c1O	46*	-20	38	-19	54*	57*	.	53*
O=C(N/C(=C\c1ccccc1)C(=O)N1CCCCC1)c1ccc(Br)o1	28	21	4	6	31	.	.	.
CCC(C)N=CC1=C(O)CC(c2ccccc2)CC1=O (stereo unspecified)	9	1	-10	13	6	.	.	.
CCCNC(=O)c1cccc(S(=O)(=O)N2CC3(C)CC2CC(C)(C)C3)c1 (stereo unspecified)	41*	18	26	.	59*	33*	.	49*
CC1CC(C)(C)NC(=S)N1CCCC(=O)Nc1ccc(Br)cc1 (stereo unspecified)	13	-10	-18	11	-4	.	.	.
O=C(O)CCN1CCc2ccccc2C1c1cccs1 (stereo unspecified)	12	-3	8	-4	-7	.	.	.
